These results are taken from PubChem BioAssay AID651789 (National Center for Advancing Translational Sciences (NCATS), 2012).

Inconclusive results are not listed. Calls of active or inactive are those of the source. Calls come from the whole dose curve; as a rule, active = well fitted inhibition curve with a large enough effect; inconclusive = small, poorly fitted or top-dose-only effect; inactive = no such curve, though single readings can be large or run the other way.
Potency is the fitted concentration of half-maximal effect.

A short description of this assay: Acumen qHTS Assay for Inhibitors of the mTORC1 Signaling Pathway in WT MEF Cells: Hit Validation.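 For activity change, negative = inhibition: phospho-rpS6 Ser235/236 immunofluorescence normalised to propidium iodide cell stain; percent of cells above a cutoff set by 7.5 nM rapamycin treated wells.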 Note: nearly all actives have a fitted effect of over 60% in size. The following applies: Acumen imaging; series mostly up to 37.3 µM; activity change, negative = inhibition: at the top concentration. Put shortly:
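Read-out is immunofluorescent phospho-rpS6 (Ser235/236) normalised to PI-stained cell number, reported as % active cells using a 7.5 nM rapamycin threshold. Cells: WT or Tsc2-/-, p53-/- MEFs, compound-exposed 24 h at 37C; PI count also tracks viability.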
In general terms: In qHTS, concentration-response curves come from the screen itself.
`CCOc1cc(-c2nnc(SCC(=O)NCc3ccccc3)nc2-c2ccc(OC)c(OCC)c2)ccc1OC`: the Potency was 0.927 µM (active). Take `Cc1ccc(C)c(N2CCN(CCCNC(=O)c3nnc(Cc4ccc(F)cc4Cl)o3)CC2)c1`: the “activity change, negative = inhibition” value is -11.5% (inactive). Regarding `Cc1ccc2nc(/C(C#N)=C/c3ccc(-c4ccc(F)cc4F)o3)[nH]c2c1`, the Potency was 4.14 µM (active). Turning to `CCCCN1C(=O)C(O)(c2c(C)[nH]c3ccccc23)c2cc(Br)ccc21` (stereo not given), the “activity change, negative = inhibition” value is -22% (inactive). As to `Cc1ccc(Nc2nnc(-c3ccc(C)c(S(=O)(=O)N4CCOCC4)c3)c3ccccc23)c(C)c1`, the “activity change, negative = inhibition” value was -0.763% (inactive). For the compound `Cc1nn(C(C)C(=O)NC2CCC(C)CC2)c(=O)c2c1sc1ccccc12` (stereo not given), the “activity change, negative = inhibition” value was 1.53% (inactive).

For `Cc1ccc(NC(=O)c2c(C)oc3ccc(O)c(CN(C)Cc4ccccc4)c23)c(C)c1`, the “activity change, negative = inhibition” value is 18.5% (inactive). In the case of `O=S(=O)(NCc1nc2cccnc2n1Cc1ccccc1Cl)c1ccc(F)c(Cl)c1`, the “activity change, negative = inhibition” value was -18.5% (inactive). Turning to `CCCOCc1cc(CN2CCN(c3ccccc3OC)CC2)c(O)c2ncccc12`, the Potency is 1.47 µM (active).

Regarding `CC1CCCCN1c1nnc(NC(=O)Nc2ccccc2F)s1` (stereo not given), the “activity change, negative = inhibition” value was -7.97% (inactive). On the same count and under the same terms, for `Cc1ccc(-c2nn(C)c(=O)c3ccccc23)cc1S(=O)(=O)NCCCN(C)C` the value was 5.16% (inactive); for `CCOC(=O)c1c(NC(=O)c2ccc(S(=O)(=O)N(C)C)cc2)sc2c1CCN(C)C2`, -11.3% (inactive). The same measure, in the same setting: for `COc1ccc(CCNC(=O)c2ccc3c(c2)N(Cc2ccccc2)CCS3)cc1OC` the value was 11.5% (inactive); for `COc1cccc(C(=O)Nc2ccc(-c3cc(C(F)(F)F)nn3-c3ccccc3)cc2)c1`, -20.9% (inactive). Same read-out and setting: for `COc1cc(C(=O)n2nc(C)c(Sc3ccc(Cl)cc3)c2C)cc(OC)c1OC` the value was 30.6% (inactive).
